According to PubChem BioAssay (NCI):
About 79,000 compounds went through this panel and 15% of them were active in at least one assay; those are over-represented in the sample as a whole. Calls of active or inactive are those of the source. Cut-off read from the data, not from the text of the source: active = growth inhibition above about 70%; inactive = the rest.

Columns and labels:
[1] = NCI Yeast Anticancer Drug Screen. Data for the rad52 strain (AID 147);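 note: 0% = growth of vehicle-treated control cultures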; conditions: S. cerevisiae rad52 mutant growth inhibition, hits give high values
How it was run: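 Screen used a yeast mutant impaired in DNA repair. After compound exposure, growth was measured. Values reflect inhibition compared with vehicle-treated cells.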

[2] = NCI Yeast Anticancer Drug Screen. Data for the wt1 strain (AID 149);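 note: 0% = growth of vehicle-treated wt1 cultures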; conditions: S. cerevisiae wt1 strain (SPY 50644) growth inhibition, hits give high values
How it was run: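 Each compound is tested on wt1 yeast and the loss of growth versus vehicle gives the inhibition value.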

[3] = NCI Yeast Anticancer Drug Screen. Data for the rad50EPP+ strain (AID 151);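 note: 0% = growth of vehicle-treated control cultures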; conditions: S. cerevisiae rad50 mutant strain, hits give high values
How it was run: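 Exposing the rad50EPP+ strain to each compound, growth was compared with vehicle-only cultures to give inhibition.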

[4] = NCI Yeast Anticancer Drug Screen. Data for the mgt1 strain (AID 153); conditions: S. cerevisiae mgt1 mutant growth inhibition, hits give high values
How it was run: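 Genetically defined yeast (mgt1) treated with compound; inhibition of growth expressed against vehicle-treated controls.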

[5] = NCI Yeast Anticancer Drug Screen. Data for the rad50 strain (AID 155);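 note: 0% = growth of vehicle-only cultures of the same strain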; conditions: S. cerevisiae rad50 strain growth inhibition, hits give high values
How it was run: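 Vehicle-treated cultures provide the reference for the growth inhibition reported for compound-exposed, repair-deficient yeast.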

[6] = NCI Yeast Anticancer Drug Screen. Data for the mec2-1 strain (AID 157); conditions: S. cerevisiae mec2-1 strain, hits give high values
How it was run: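 Readout is yeast growth inhibition, normalised to vehicle-treated controls, in the mec2-1 strain exposed to compound.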

[7] = NCI Yeast Anticancer Drug Screen. Data for the rad14 strain (AID 159);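 note: 0% = growth of vehicle-treated control cultures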; conditions: S. cerevisiae rad14 strain growth inhibition, hits give high values
How it was run: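 Inhibition of growth is reported for a repair-deficient yeast mutant following compound treatment, calculated relative to cultures that received vehicle.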

[8] = NCI Yeast Anticancer Drug Screen. Data for the sgs1 mgt1 strain (AID 161);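 note: 0% = growth of cultures given vehicle only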; conditions: S. cerevisiae sgs1 mgt1 strain, hits give high values
How it was run: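 Yeast cells carrying a defined DNA-repair defect were exposed to test compounds. Growth inhibition was measured relative to vehicle-treated controls.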

[9] = NCI Yeast Anticancer Drug Screen. Data for the CLN2oe strain (AID 163);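 note: 0% = growth of vehicle-only control cultures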; conditions: S. cerevisiae CLN2oe strain, hits give high values
How it was run: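 Values reflect how much compound exposure reduced yeast growth, referenced to vehicle-exposed cells. Assay organism is a strain with a defined genetic change affecting cell-cycle control.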

[10] = NCI Yeast Anticancer Drug Screen. Data for the cln2 rad14 strain (AID 165);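 note: 0% = growth equal to vehicle treated cultures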; conditions: S. cerevisiae cln2 rad14 strain, hits give high values
How it was run: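 Relative to vehicle controls, growth inhibition of compound-treated cln2 rad14 yeast was recorded.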

[11] = NCI Yeast Anticancer Drug Screen. Data for the bub3 strain (AID 167); conditions: S. cerevisiae bub3 mutant strain, hits give high values
How it was run: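 Mutant yeast screening strain plus compound; vehicle-treated cultures serve as the 0% inhibition reference.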

[12] = NCI Yeast Anticancer Drug Screen. Data for the wt2 strain (AID 169); conditions: S. cerevisiae wt2 strain growth inhibition, hits give high values
How it was run: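 Values express reduction in yeast growth under compound treatment, referenced to vehicle-treated cells.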

[13] = NCI Yeast Anticancer Drug Screen. Data for the mlh1 strain (AID 171);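 note: 0% = growth of vehicle-treated control cultures of the same strain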; conditions: S. cerevisiae mlh1 strain growth inhibition, hits give high values
How it was run: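 Steps: expose the defined-mutant yeast strain to compound; expose a parallel culture to vehicle; measure growth; express compound effect as inhibition relative to the vehicle culture.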

[14] = NCI Yeast Anticancer Drug Screen. Data for the sgs1 strain (AID 173);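 note: 0% = growth of vehicle-only control cultures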; conditions: S. cerevisiae sgs1 mutant, hits give high values
How it was run: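 Treat defined-mutant yeast with compound; measure growth; calculate inhibition relative to vehicle-treated cells.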

[15] = NCI Yeast Anticancer Drug Screen. Data for the mlh1 rad18 strain (AID 175); conditions: S. cerevisiae mlh1 rad18 strain growth inhibition, hits give high values
How it was run: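 Test agents were incubated with a yeast strain of defined genotype (DNA damage repair defect). Inhibition of growth was derived by comparison with vehicle-exposed cultures.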

[16] = NCI Yeast Anticancer Drug Screen. Data for the rad18 strain (AID 177); conditions: S. cerevisiae rad18 mutant growth inhibition, hits give high values
How it was run: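 A genetically defined yeast mutant impaired in DNA damage repair was treated with test compounds, then its growth was measured against cultures receiving vehicle alone.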

[17] = at 5.0 µM (retest, dose inferred, filed as 0.5)
[18] = at 50.0 µM (retest, dose inferred, filed as 5.0)

Measured: growth inhibition

COC1/C=C\C=C(/C)C(=O)NC2=CC(=O)C(=O)C(=C2O)CC(C)CC(OC)C(O)C(C)/C=C(\C)C1OC(N)=O (stereo unspecified)
inactive: [1]; at 1.2 µM 24% | [1]; at 3.7 µM 32% | [2]; at 1.2 µM 10% | [2]; at 3.7 µM -17% | [3]; at 1.2 µM 15% | [3]; at 3.7 µM 2% | [3]; at 11.0 µM 3% | [3]; at 33.0 µM 7% | [3]; at 100.0 µM 46% | [4]; at 1.2 µM -10% | [4]; at 3.7 µM 28% | [5]; at 1.2 µM 17% | [5]; at 3.7 µM 40% | [5]; [17] -17% | [6]; at 1.2 µM -12% | [6]; at 3.7 µM 50% | [6]; [17] 56% | [7]; at 1.2 µM -13% | [7]; at 3.7 µM -10% | [8]; [17] 13% | [9]; at 1.2 µM -32% | [9]; at 3.7 µM 34% | [10]; [17] 45% | [11]; at 1.2 µM -6% | [11]; at 3.7 µM 51% | [11]; [17] 67% | [12]; at 1.2 µM 6% | [12]; at 3.7 µM 7% | [13]; at 1.2 µM -5% | [13]; at 3.7 µM 11% | [14]; at 1.2 µM 28% | [14]; at 3.7 µM 36% | [15]; [17] 33% | [16]; at 1.2 µM 12% | [16]; at 3.7 µM 3%
active: [1]; at 11.0 µM 94% | [1]; at 33.0 µM 98% | [1]; at 100.0 µM 97% | [2]; at 11.0 µM 86% | [2]; at 33.0 µM 95% | [2]; at 100.0 µM 94% | [4]; at 11.0 µM 90% | [4]; at 33.0 µM 96% | [4]; at 100.0 µM 95% | [5]; at 11.0 µM 94% | [5]; at 33.0 µM 96% | [5]; [18] 94% | [5]; at 50.0 µM 87.5% | [5]; at 100.0 µM 95% | [6]; at 11.0 µM 94% | [6]; at 33.0 µM 96% | [6]; [18] 97% | [6]; at 50.0 µM 89.8% | [6]; at 100.0 µM 95% | [7]; at 11.0 µM 91% | [7]; at 33.0 µM 95% | [7]; at 100.0 µM 95% | [8]; [18] 95% | [8]; at 50.0 µM 89.8% | [9]; at 11.0 µM 94% | [9]; at 33.0 µM 95% | [9]; at 100.0 µM 94% | [10]; [18] 96% | [10]; at 50.0 µM 77.8% | [11]; at 11.0 µM 93% | [11]; at 33.0 µM 96% | [11]; [18] 97% | [11]; at 50.0 µM 86.2% | [11]; at 100.0 µM 95% | [12]; at 11.0 µM 89% | [12]; at 33.0 µM 96% | [12]; at 100.0 µM 96% | [13]; at 11.0 µM 89% | [13]; at 33.0 µM 94% | [13]; at 100.0 µM 94% | [14]; at 11.0 µM 91% | [14]; at 33.0 µM 96% | [14]; at 100.0 µM 95% | [15]; [18] 92% | [15]; at 50.0 µM 83.2% | [16]; at 11.0 µM 91% | [16]; at 33.0 µM 96% | [16]; at 100.0 µM 95%

CN1CCN(C(=O)c2cccc3cccc(C(=O)O)c23)CC1
active: [1]; at 100.0 µM 97% | [3]; at 100.0 µM 72% | [4]; at 100.0 µM 99% | [5]; [18] 84% | [5]; at 50.0 µM 85% | [5]; at 100.0 µM 99% | [6]; at 50.0 µM 97.7% | [6]; at 100.0 µM 99% | [7]; at 100.0 µM 98% | [8]; [18] 88% | [8]; at 50.0 µM 77.6% | [9]; at 100.0 µM 97% | [11]; [18] 89% | [11]; at 100.0 µM 97% | [12]; at 100.0 µM 98% | [13]; at 100.0 µM 100% | [14]; at 100.0 µM 100% | [15]; [18] 99% | [16]; at 100.0 µM 99%
inactive: [1]; at 1.2 µM 11% | [1]; at 3.7 µM 10% | [1]; at 11.0 µM 7% | [1]; at 33.0 µM 38% | [2]; at 1.2 µM 6% | [2]; at 3.7 µM 9% | [2]; at 11.0 µM 11% | [2]; at 33.0 µM 12% | [2]; at 100.0 µM 33% | [3]; at 1.2 µM 15% | [3]; at 3.7 µM 12% | [3]; at 11.0 µM 10% | [3]; at 33.0 µM 36% | [4]; at 1.2 µM 4% | [4]; at 3.7 µM 12% | [4]; at 11.0 µM 11% | [4]; at 33.0 µM 23% | [5]; at 1.2 µM 9% | [5]; at 3.7 µM 9% | [5]; [17] -12% | [5]; at 11.0 µM 8% | [5]; at 33.0 µM 61% | [6]; at 1.2 µM 10% | [6]; at 3.7 µM 12% | [6]; [17] -19% | [6]; at 11.0 µM 13% | [6]; at 33.0 µM 23% | [6]; [18] 1% | [7]; at 1.2 µM 12% | [7]; at 3.7 µM 11% | [7]; at 11.0 µM 14% | [7]; at 33.0 µM 32% | [8]; [17] -14% | [9]; at 1.2 µM 13% | [9]; at 3.7 µM 15% | [9]; at 11.0 µM 14% | [9]; at 33.0 µM 32% | [10]; [17] -10% | [10]; [18] 6% | [10]; at 50.0 µM 38.6% | [11]; at 1.2 µM 12% | [11]; at 3.7 µM 15% | [11]; [17] 25% | [11]; at 11.0 µM 16% | [11]; at 33.0 µM 33% | [11]; at 50.0 µM 51.8% | [12]; at 1.2 µM -6% | [12]; at 3.7 µM -4% | [12]; at 11.0 µM -7% | [12]; at 33.0 µM -8% | [13]; at 1.2 µM 8% | [13]; at 3.7 µM 9% | [13]; at 11.0 µM 10% | [13]; at 33.0 µM 29% | [14]; at 1.2 µM -14% | [14]; at 3.7 µM -21% | [14]; at 11.0 µM -13% | [14]; at 33.0 µM 16% | [15]; [17] -30% | [15]; at 50.0 µM 9.9% | [16]; at 1.2 µM 11% | [16]; at 3.7 µM 11% | [16]; at 11.0 µM 13% | [16]; at 33.0 µM 33%

Nc1cc(Cl)ccc1Nc1ccccc1
active: [2]; at 100.0 µM 94% | [4]; at 100.0 µM 85% | [5]; [18] 99% | [5]; at 50.0 µM 79.2% | [5]; at 100.0 µM 93%
inactive: [1]; at 1.2 µM -25% | [1]; at 3.7 µM -22% | [1]; at 11.0 µM -27% | [1]; at 33.0 µM -18% | [1]; at 100.0 µM 68% | [2]; at 1.2 µM -31% | [2]; at 3.7 µM -26% | [2]; at 11.0 µM -25% | [2]; at 33.0 µM -17% | [3]; at 1.2 µM -58% | [3]; at 3.7 µM -21% | [3]; at 11.0 µM -19% | [3]; at 33.0 µM 28% | [3]; at 100.0 µM 69% | [4]; at 1.2 µM -25% | [4]; at 3.7 µM -15% | [4]; at 11.0 µM -10% | [4]; at 33.0 µM -1% | [5]; at 1.2 µM -21% | [5]; at 3.7 µM -15% | [5]; [17] 60% | [5]; at 11.0 µM -8% | [5]; at 33.0 µM 16% | [6]; at 1.2 µM -42% | [6]; at 3.7 µM -6%
